Among all 38,000 compounds or so, about 1,200 (3.2%) showed an effect of 50% or more. The median lay at about -58%. Only a selection was taken, and strong results are over-represented in it overall.

The test deals with Plasmodium falciparum. Put plainly: Calibr Malaria Delayed Death Assay SOP. It counts as functional, organism-based. Further details: scale not given: in the data most compounds retested in dose-response had high values. The conditions noted are these: concentration 4.99e-06 (unit not given; other assays of the set use mol/L).
Take `O=C(c1cc2c(F)cccc2[nH]1)N1CCC(Nc2cccnn2)CC1`: the “Percent Effect” value is reported as -107.1%.
With `Nc1nccc(N2CCC(c3cc(Cc4ccccc4)n[nH]3)CC2)n1`, the “Percent Effect” value is reported as 35.49%.
As to `CCN1CCC2(CC1)CC(NC(=O)c1csnn1)c1ccccc1O2.O=C(O)C(F)(F)F` (configuration not stated), the “Percent Effect” value is reported as -39.08%.
The value for `O=C(c1cc(F)cc2[nH]cnc12)N1CCCCC1Cn1cccn1` (configuration not stated) was -30.08%.
For `COCCn1c2c(ccc1=O)CCN(C(=O)NC1CC1)CC2`, the “Percent Effect” value is given as -102.5%.
For `OCCN1CCN(CC(O)c2cc(Cl)ccc2Cl)CC1` (configuration not stated), the “Percent Effect” value is on record as -5.982%.
The value for `CN1C(Cn2cccn2)C[C@@H]2CN(Cc3nccs3)CC[C@@H]21` (some centres not stated) was -108.4%.
Take `Cc1nc(C2CCNCC2)cc(N(C)CCc2cn[nH]c2)n1`: the “Percent Effect” value is reported as -114.3%.
With `CCN(CC)S(=O)(=O)NC1CCCc2nc(-c3ccccc3)ncc21` (configuration not stated) the figure was -18.05%; with `Cc1c(C(C)N)cnn1-c1ccccn1` (configuration not stated), -122.1%.
The value for `Cc1c(C(=O)N2CCCC(O)(CN(C)C)CC2)c2cc(O)ccc2n1C` (configuration not stated) was -101.4%.
With `Cc1ccccc1CS(=O)(=O)CC(=O)N(C)Cc1cccc(F)c1` the figure was -13.79%; with `Cc1cccc(CN2C[C@@H]3CCCO[C@@H]3[C@H](NS(C)(=O)=O)C2)n1`, -67.26%.
Turning to `CC(C)(C(=O)NCCC(=O)O)c1cccc(Br)c1`, the “Percent Effect” value is reported as -14.62%.
Turning to `O=C(NC[C@H]1OC[C@@H](N(CC2CC2)CC2CC2)[C@@H]1O)Nc1ccccc1`, the “Percent Effect” value was determined as 64.49%.
In the case of `CN1CCCc2cc(CNC(=O)c3ccncc3)ccc21`, the “Percent Effect” value was determined as -23.61%.
With `CCC[C@@H]1CN(C(=O)c2conc2-c2ccccc2)C[C@H]1N(C)C`, the “Percent Effect” value was found to be 50.45%.
As to `O=C(CCn1cccn1)NCC(c1cccs1)N1CCOCC1` (configuration not stated), the “Percent Effect” value was -64.96%.
The value for `Cc1nn(C2CCS(=O)(=O)C2)c(O)c1Cc1ccccc1Cl` (configuration not stated) was -17.18%.
The value for `CCS(=O)(=O)N1CCC2(CC1)c1ncc(-c3cccnc3)n1CCN2C` was -142.7%; that for `Cc1nnc(NCC2(c3ccccc3)CCC2)c(C#N)c1C` was -38.66%; that for `O=C(Nc1cc(C(F)(F)F)c[nH]c1=O)C1CCCO1` (configuration not stated) was -102.8%.
On to `CC(C)c1nnc2sc(CC3CN(C(C)C)CCO3)nn12` (configuration not stated), for which the “Percent Effect” value is -105.6%.
Take `O=C(N1CCCC(n2cncn2)C1)C1(c2ccc(Cl)cc2)CCC1` (configuration not stated): the “Percent Effect” value was -26.48%.
With `O=C(c1ccoc1)N1CC[C@H]2C[C@@H](c3ccncn3)O[C@@H]2C1`, the “Percent Effect” value is -72.56%.
With `Clc1cccc(C(NCc2ncc[nH]2)c2ccccn2)c1` (configuration not stated), the “Percent Effect” value stood at 86.37%.
The value for `Cc1ccc(N(C)CC(O)COCc2ccccc2)c(C)c1` (configuration not stated) was -54.55%.
With `CN(C)c1nc(N)nc(CN2CCC(c3ccccc3)CC2)n1` the figure was 80.66%; with `COCCOCC(=O)Nc1ccnn1-c1ccc(Cl)cc1`, -102.7%; with `Cc1noc(C)c1CN1CCO[C@H]2CN(C3CCOCC3)C[C@H]21.O=C(O)C(F)(F)F`, 1.266%.
Take `c1coc(-c2nnc(CN(Cc3cccs3)CC3CCCO3)o2)c1` (configuration not stated): the “Percent Effect” value is -56.15%.
With `CN(C)S(=O)(=O)N1C[C@@H]2COC[C@]2(COc2ccccn2)C1.O=C(O)C(F)(F)F` the figure was -16.81%; with `Cc1nc(O)cc(CN2CC=C(c3cnn(C(C)(C)C)c3)CC2)n1`, -65.29%.
For the compound `C[C@@H]1CN(Cc2ccncc2)C[C@]1(C)O`, the “Percent Effect” value was -25.52%.
With `c1c(CN2CCOCC2)nc2n1CCN(C1CCOCC1)C2`, the “Percent Effect” value is -53.44%.
As to `c1ccc2sc(N3CCC4(CCCN4Cc4ncc[nH]4)CC3)nc2c1`, the “Percent Effect” value was 19.28%.
Take `O=C(Nc1nccs1)C1CCCN1Cc1ccccn1` (configuration not stated): the “Percent Effect” value is reported as 93.51%.
Turning to `COCc1nnc(NC(=O)CN2C(=O)c3ccccc3NC2C(C)C)s1` (configuration not stated), the “Percent Effect” value was -66.52%.
Take `CN(Cc1nc2ccccc2c(=O)[nH]1)C[C@@H]1CCCN2CCCC[C@H]12`: the “Percent Effect” value is recorded as -16.14%.
In the case of `CC(=O)N1CCCN(CCn2nc3ccccn3c2=O)CC1`, the “Percent Effect” value is listed as -130.1%.
The value for `O=C(NCCN1CCOCC1)c1ccc(-n2ccc3ccccc32)s1` was 6.644%.
Take `COc1ccccc1OCC(=O)NCC(O)(c1cccs1)C1CC1` (configuration not stated): the “Percent Effect” value came to -17.87%.
Turning to `CC(C)N1CCC2(CC1)CC(NS(C)(=O)=O)c1ccccc1O2.O=C(O)C(F)(F)F` (configuration not stated), the “Percent Effect” value was -16.02%.
As to `Cc1cccc(CNCC2COC3(CCCCC3)O2)c1C` (configuration not stated), the “Percent Effect” value is -23.41%.
For the compound `Clc1ccc(C2(CNC3=NCCN3)CC2)cc1.I`, the “Percent Effect” value stood at 82.97%.
The value for `CNc1cc(C)nc(-c2cc(NCCO)nc3[nH]ccc23)n1` was -113.9%; that for `O=C(O)c1cccc(N2CCC(Oc3cccc(F)c3)CC2)n1` was -36.51%.
Turning to `CC(C)(C)n1cc(C2=CCN(CCNC(=O)c3ccccc3)CC2)cn1`, the “Percent Effect” value is on record as 15.76%.
The value for `CCn1nccc1CNC(=O)C1CCCCC1` was -119.3%; that for `CCN(CC)Cc1ccc(C(=O)NC2CCc3cc(Br)ccc32)o1` (configuration not stated) was 46.2%; that for `O=C(CC1CCc2ccccc21)N1CCC(O)(Cn2ccnc2)CC1` (configuration not stated) was -24.52%.
The value for `NS(=O)(=O)c1cnn(CCC(=O)N(Cc2ccccc2)C2CC2)c1` was -42.03%.
With `Cc1csc(N2CCN(C(=O)CCn3cccn3)CC2)n1` the figure was -135.1%.
`CN(C)C(=O)Cc1nc(CN2CCCCC2Cn2cccn2)cs1` (configuration not stated): the “Percent Effect” value is -103.2%.
Take `Cn1ccnc1-c1ccc(NCc2cn3c(n2)SCC3)nn1`: the “Percent Effect” value is on record as -229.6%.
With `O=C(NCCc1csc(-c2ncccn2)n1)c1cnn2c1CCCC2` the figure was -31.93%; with `Cc1nn(CC(C)C)c(N(C)C)c1CNCc1ccc(CO)c(F)c1`, -6.96%; with `CN1CCCC(CNS(=O)(=O)N2CCc3ccccc3C2)C1` (configuration not stated), 77.6%.
The value for `CC(C)C(C)NC(=O)Nc1cccc2c1CCN(S(C)(=O)=O)C2` (configuration not stated) was -62.13%.
In the case of `CCN(C)S(=O)(=O)NCC1CCN(Cc2ccccc2F)C1` (configuration not stated), the “Percent Effect” value is recorded as 42.63%.
The value for `Cc1ncsc1C(=O)NC1CCN(CC(N)=O)CC1` was -67.12%; that for `Cc1ccc(S(=O)(=O)N(CC(N)=O)CC(C)C)cc1C` was -27.83%.
The value for `CCc1ccc(C2c3nc[nH]c3CCN2Cc2nccn2CC)nc1` (configuration not stated) was 89.79%.
For `CC(NCC(=O)Nc1ccc(N2CCCCCC2)cc1)c1cccs1` (configuration not stated), the “Percent Effect” value was 21.94%.
In the case of `CS(=O)(=O)NC[C@H]1Cn2c(-c3ccc(F)cc3)cnc2CO1`, the “Percent Effect” value is -35.88%.
With `O[C@H]1CC[C@@H](Cc2cc(-c3ccccn3)on2)O[C@@H]1CNCC1CC1` the figure was -74.71%.
Regarding `CCc1ccc2nc(C)cc(C(=O)NC[C@@H]3CCNC[C@H]3O)c2c1`, the “Percent Effect” value is given as -50.87%.

(Values after ChEMBL document CHEMBL3988442, “University of Dundee, Small-Polar-MMV Screening Library” (2021).)
